Data on 40 compounds can be found in PubChem BioAssay AID2576 (National Center for Advancing Translational Sciences (NCATS), 2010).

Results filed as inconclusive are left out. The source made the active and inactive calls. Calls follow the shape of the dose curve; as a rule, active = well fitted activation curve with a large enough effect; inconclusive = small, poorly fitted or top-dose-only effect, or effect the other way; inactive = flat fitted curve, though single readings scatter.

Pyruvate kinase PKM (Homo sapiens), sequence (P14618 whole entry, looked up, canonical isoform): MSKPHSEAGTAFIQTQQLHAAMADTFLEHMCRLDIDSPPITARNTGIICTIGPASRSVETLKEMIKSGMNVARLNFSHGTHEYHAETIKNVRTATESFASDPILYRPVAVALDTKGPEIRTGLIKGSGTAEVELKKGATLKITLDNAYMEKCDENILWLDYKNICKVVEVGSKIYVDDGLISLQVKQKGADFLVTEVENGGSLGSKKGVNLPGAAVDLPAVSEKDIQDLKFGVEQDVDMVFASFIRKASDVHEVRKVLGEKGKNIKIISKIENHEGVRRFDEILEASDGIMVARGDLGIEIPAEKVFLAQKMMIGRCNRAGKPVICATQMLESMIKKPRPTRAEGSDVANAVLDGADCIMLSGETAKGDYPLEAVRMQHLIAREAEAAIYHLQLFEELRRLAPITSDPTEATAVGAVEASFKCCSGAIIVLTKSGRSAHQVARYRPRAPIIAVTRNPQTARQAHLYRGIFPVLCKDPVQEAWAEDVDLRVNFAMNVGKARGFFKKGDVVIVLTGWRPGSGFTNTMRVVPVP

This test concerns the target Pyruvate kinase PKM (Homo sapiens) (UniProt P14618). Description: Secondary LDH Assay for Activators of Human Pyruvate Kinase M2 isoform: for Probe SAR. The following applies: purified hPK-M2, LDH-coupled NADH fluorescence kinetic; series mostly up to 58.4 µM; activation: at the top concentration. An excerpt:
NIH Chemical Genomics Center [NCGC] Matthew G. Vander Heiden, M.D., Ph.D. [Harvard Medical School, 77 Avenue Louis Pasteur, Boston, MA 02115] NCGC Assay Overview: Human pyruvate kinase muscle 2 (hPK-M2)enzyme was supplied as a highly purified (>95% pure) preparation from Harvard Medical School and a secondary assay was used to evaluate compounds. This assay couples the formation of pyruvate from hPK-M2 using lactate dehydrogenase (LDH) and NADH. The depletion of NADH is followed in a fluorescent-based kinetic assay that follows the formation of pyruvate to lactate, as catalyzed LDH (described by Hannaert et al., 2002)1 Pyruvate kinase substrates, PEP and ADP, were present in the assay at 0.1 mM and 4 mM respectively. In this kinetic assay initial rates were determined by following the fluorescence of NADH depletion.
NCGC Assay Protocol Summary: Three uL of substrate mix (final concentration, 50 mM Tris-Cl pH 8.0, 200 mM KCl, 15 mM MgCl2, 0.1 mM PEP, 4.0 mM ADP, and 0.2 mM NADH) was dispensed into black-solid 1536 well plates. 23 nL of compounds were delivered by a pin tool and 1 uL of enzyme mix (final concentrations, 10 nM hPK-M2 and 1 uM of LDH) was added. Plates were immediately placed in ViewLux (Perkin Elmer) and NADH fluorescence was determined at 30 second exposure intervals for between 3 and 6 minutes. Data were normalized to the uninhibited and EC100 activation using known activators such as fructose-bis-phosphate.
As for `O=S1(=O)N=C(Oc2ccc(Cl)cc2)c2ccccc21`, the “activation” value is -1.7% (inactive).
Consider `Cc1ccc(NS(=O)(=O)c2cc3c(cc2Cl)NC(=O)CO3)cc1C`, for which the Potency is 0.819 µM (active).
On to `O=C1c2ccccc2C(=O)N1c1ccc2ncccc2c1`, for which the “activation” value was -4.15% (inactive).
With `Cc1ccc(NS(=O)(=O)c2cc3c(cc2F)NC(=O)CC3)cc1C`, the Potency was 2.59 µM (active).
As for `Cc1ccc(NS(=O)(=O)c2cc3c(cc2-c2cn[nH]c2)NC(=O)CO3)cc1C`, the “activation” value was 2.03% (inactive).
`CCCCN1C(=O)c2ccccc2C1=O`: the “activation” value is 2.71% (inactive).
Still for that read-out and setting: to `O=C1c2ccccc2C(=O)N1c1cccc2ccncc12` belongs -6.87% (inactive); to `CC(=O)N1CCCc2cc(S(=O)(=O)Nc3ccc(C)c(C)c3)ccc21`, 12.3% (inactive); to `O=C1CCc2cc(S(=O)(=O)Nc3ccc(-c4ccccc4)cc3)ccc2N1`, 6.56% (inactive).
Same read-out and setting: next, `Cc1ccccc1Nc1c(-c2ccc(Cl)s2)nc2ccccn12`: 0.026% (inactive); `O=C1c2ccccc2C(=O)N1c1cccc2cccnc12`: 1.58% (inactive).
Consider `Cc1ccc(NS(=O)(=O)c2ccc(N3CCCC3=O)cc2)cc1C`, for which the “activation” value is 14.4% (inactive).
Regarding `Nc1cc(S(=O)(=O)N2CCN(S(=O)(=O)c3ccc4c(c3)OCCO4)CC2)ccn1`, the “activation” value was 20.4% (inactive).
Consider `O=C1c2ccccc2C(=O)N1c1nccs1`, for which the “activation” value was 9.77% (inactive).
Same read-out and setting: to `O=C1CCc2cc(S(=O)(=O)Nc3ccc(F)cc3)ccc2N1` belongs 27% (inactive).
For `COc1cccc(N2C(=O)c3ccccc3C2=O)n1`, the “activation” value was 5.33% (inactive).
Regarding `O=C1c2ccccc2C(=O)N1c1cccc(=O)[nH]1`, the “activation” value was 3.56% (inactive).
The same measure, in the same setting: to `Cc1ccc(NS(=O)(=O)c2cc3c(cc2-c2ccsc2)NC(=O)CO3)cc1C` belongs 16.6% (inactive); to `Cc1ccc(NS(=O)(=O)c2ccc3c(c2)CCN(C(=O)C(F)(F)F)C3)cc1C`, 16.1% (inactive).
Consider `Cc1ccc(-c2nc3ccc(Cl)cn3c2Nc2ccccc2)o1`, for which the “activation” value is -2.32% (inactive).
Turning to `O=C1c2ccccc2C(=O)N1c1ccc2ccccc2n1`, the “activation” value was -12.5% (inactive).
Regarding `O=S1(=O)N=C(Oc2ccccc2)c2ccccc21`, the “activation” value is 2.56% [at 82.8 µM] (inactive).
For `O=C1c2ccccc2C(=O)N1c1ccc(O)cc1`, the “activation” value is 4.24% (inactive).
For the compound `Cc1ccccc1NS(=O)(=O)c1ccc2c(c1)CCC(=O)N2`, the Potency is 6.51 µM (active).
Take `O=C1c2ccccc2C(=O)N1c1ncccc1O`: the “activation” value is 2.37% (inactive).
For `COc1ccccc1N1C(=O)c2ccccc2C1=O`, the “activation” value is 7.13% (inactive).
On the same count and under the same terms, to `Fc1ccccc1-c1ccc(-c2nc3ccc(Cl)cn3c2Nc2ccc(Cl)cc2)o1` belongs 5.95% (inactive); to `O=C1c2ccccc2C(=O)N1c1cc(=O)c2ccccc2[nH]1`, 8.9% (inactive).
Turning to `O=C1c2ccccc2C(=O)N1c1ccc(Cl)cc1`, the “activation” value was 16.4% (inactive).
Regarding `COc1ccccc1OC1=NS(=O)(=O)c2ccccc21`, the “activation” value is -4.13% (inactive).
Regarding `Cc1ccc(N[S+](=O)([O-])c2cc3c(cc2CCc2ccccc2)NC(=O)CO3)cc1C`, the “activation” value is 12.6% (inactive).
Still for that read-out and setting: to `O=C1CCc2cc(S(=O)(=O)Nc3ccccc3Cl)ccc2N1` belongs 16.6% (inactive).
In the case of `Cc1nc(-c2ccc(S(=O)(=O)Nc3ccc(C)c(C)c3)s2)cs1`, the “activation” value was 20.2% (inactive).
For the compound `Cn1c2cc(S(C)=O)sc2c2cnn(Cc3cccc(O)c3)c(=O)c21` (stereo not given), the Potency is 1.03 µM (active).
The same measure, in the same setting: next, `Cc1ccc(NS(=O)(=O)c2ccc3c(c2)CCC(=O)N3)cc1C`: 0.146 µM (active).
As for `COc1ccc(Nc2c(-c3ccc(C)o3)nc3ccccn23)cc1`, the “activation” value is -5.07% (inactive).
`CSc1cc2c(s1)c1cnn(Cc3cccc(N)c3)c(=O)c1n2C`: the Potency was 0.058 µM (active).
Consider `Cc1ccc(C)c(OC2=NS(=O)(=O)c3ccccc32)c1`, for which the “activation” value was -5.9% (inactive).
As for `Cc1ccc(NS(=O)(=O)c2cc3c(cc2C)NC(=O)CO3)cc1C`, the Potency is 1.03 µM (active).
Take `Cc1ccc2nc(-c3cccs3)c(Nc3ccccc3)n2c1`: the “activation” value was -15.2% (inactive).
